Only some compounds are listed: those with a hit (about 2.4% of all), similar ones and a draw of the others.
FLuc inh = blocks Photinus pyralis firefly luciferase activity; P08659; purified firefly luciferase, luminescence, 8 min; Potency, µM (top dose mostly 57.1 µM), for the others: at the top dose activity change, negative = inhibition, usual class: inhibitors; actives 2.2% (n = 72,000); also: % is scaled to controls: 0 for no effect and ±100 for the full control effect; nearly all actives have a fitted effect of over 40% in size
Target sequence (P08659 whole entry, looked up): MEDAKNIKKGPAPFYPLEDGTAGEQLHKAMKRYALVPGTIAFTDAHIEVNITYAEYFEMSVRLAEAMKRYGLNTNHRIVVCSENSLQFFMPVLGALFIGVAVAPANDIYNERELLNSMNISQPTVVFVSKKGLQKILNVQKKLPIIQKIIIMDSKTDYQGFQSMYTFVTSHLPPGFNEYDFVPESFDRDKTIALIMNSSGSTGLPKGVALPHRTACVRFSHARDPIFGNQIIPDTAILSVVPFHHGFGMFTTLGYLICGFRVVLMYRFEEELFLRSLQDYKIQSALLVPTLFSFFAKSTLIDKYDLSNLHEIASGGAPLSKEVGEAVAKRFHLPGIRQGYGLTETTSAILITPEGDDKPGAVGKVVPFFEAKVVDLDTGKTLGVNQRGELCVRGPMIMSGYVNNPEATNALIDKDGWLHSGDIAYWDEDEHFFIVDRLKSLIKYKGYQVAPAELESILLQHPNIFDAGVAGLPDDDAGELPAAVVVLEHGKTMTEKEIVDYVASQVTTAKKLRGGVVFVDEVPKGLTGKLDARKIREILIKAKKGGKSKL
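Here, luciferase activity is measured as luminescence following an 8 min room-temperature reaction at 10 uM ATP, pH 7.2. Every library sample is titrated.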
p53ts 39C tox = cytotoxicity in p53ts cells at nonpermissive temperature; H1299-p53A138V viability at 39C, ATP luminescence, 24 h; Potency, µM (series often up to 46.1 µM), inactives show at the highest dose activity change, negative = cell killing, usual class: cytotoxic; actives 1.5% (n = 130,000); AID 902; also: % is scaled to controls: 0 for no effect and ±100 for the full control effect; nearly all actives have a fitted effect of over 55% in size
p53ts 32C kill = p53ts cell cytotoxicity, permissive temperature; H1299-p53A138V at 32C, ATP luminescence viability, 24 h; Potency, µM (top dose mostly 46.1 µM), for inactives: at the highest dose activity change, negative = cytotoxicity, usual class: cytotoxic; actives 0.93% (n = 130,000);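 also: 0% = DMSO and -100% = full killing by reference compound; nearly all actives have a fitted effect of over 55% in size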
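H1299-p53 A138V cells (temperature-sensitive p53) exposed 24 h to up to 46 uM compound at 32C, where p53 is wild-type in conformation. Viability read as ATP luminescence and normalised to DMSO and 100 uM tamoxifen. AC50 fitted with the Hill equation.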
IkB signaling = suppresses IkB signaling in ABC-DLBCL reporter cells; ABC-DLBCL IkBa-CBG/CBR dual luciferase ratio, 4 h; response scale: scaled: untreated 0%, proteasome inhibitor 100%; actives 0.04% (n = 110,000); Potency, µM (top dose mostly 57.1 µM), for the others: at the highest dose IkBa stabilization activation; AID 445; active = well fitted curve in the direction sought with a large enough effect in the signal ratio, not every such curve was filed as active; inconclusive = small, poorly fitted or top-dose-only effect, or a change in a side signal; the % refers to the signal ratio;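 also: the direction sought is a rising ratio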
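Curves were fitted separately to fusion (green), unfused (red) and ratio luminescence, then classed by r2, magnitude and activity. Cells: OCI-Ly3, 4 h compound plus doxycycline at 37C; 10 uM MG-132 defined full response.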
Peg3 imprint = inducers of genomic imprint erasure in mouse ES cells. Potency, µM (series often up to 60.7 µM), inactives show at the top dose activity change, positive = activation, most hits filed as activators. mouse ES Peg3-LacZ reporter, beta-gal luminescence, 40 h. actives 0.02% (n = 110,000)
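Gelatin-coated wells received 300 freshly trypsinized female ES cells with a Peg3LacZ-Neo reporter on the maternal allele, then incubated 40 hours at 37C. BetaGlo was added for 5 minutes at room temperature before a single luminescence read.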
* marks the source's active call; other numbers are inactive results; ? = inconclusive; . = no result shown; [ ] = dose if it differs, or a comment. Unless noted, calls follow the shape of the dose curve; as a rule, active = well fitted curve in the direction sought with a large enough effect; inconclusive = small, poorly fitted or top-dose-only effect, or another doubt; inactive = no such curve, though single readings can be large; an effect the other way counts as inactive or inconclusive. Potency is read from the fitted curve at half-maximal effect.

SMILES	FLuc inh	p53ts 39C tox	p53ts 32C kill	IkB signaling	Peg3 imprint
COc1c(CC=C(C)C)c2c(c3oc(=O)c(-c4ccc(O)cc4)c(O)c13)C=CC(C)(C)O2	.	0%	4%	.	2%
C=C[C@@H]1CN2CC[C@H]1CC2[C@H](O)c1ccnc2ccccc12 (some centres undefined)	.	.	.	.	7%[10.9 µM]
O=[N+]([O-])c1cccc(O)c1	.	-3%	-12%[1.84 µM]	-2%	-5%
Cc1ccc(C(=O)Nc2nc3ccccc3n2CCN2CCCC2)cc1	13µM*	-28%	?	?	-17%
CN1CC[C@]2(C)c3cc(O)ccc3N(C)[C@@H]12	-1%[11.4 µM]	25µM*	20µM*	?	-5%[16.8 µM]
CC[C@H](CO)NC(=O)[C@@H]1C=C2c3cccc4[nH]cc(c34)C[C@@H]2N(C)C1	1%	4%	-6%	2%	.
CC1(C)CN=C(Nc2nc3ccccc3s2)S1	16µM*	?	?	10%	-36%
CO[C@@H]([CH2][Hg])CN1C(=O)c2ccccc2S1(=O)=O.Cn1c(=O)c2nc[nH]c2n(C)c1=O	-7%[11.4 µM]	8%[9.22 µM]	12%[9.22 µM]	6%[11.4 µM]	-18%[10.9 µM]
Cc1ccc(C(=O)COC(=O)c2cccc(NC(=O)c3ccc(Br)cc3)c2)cc1	.	7.9µM*	?	?	-16%[10.9 µM]
NC1=NC([S][Hg][c]2ccc(N)cc2)c2ncn([C@@H]3O[C@H](CO)[C@@H](O)[C@@H]3O)c2N1 (some centres undefined)	.	.	.	.	4%[10.9 µM]
CC1CC[C@@]2(OC1)O[C@@H]1[C@@H](O)[C@H]3C4CC[C@H]5C[C@@H](O[C@@H]6O[C@H](CO)[C@H](O[C@@H]7O[C@H](CO)[C@@H](O)[C@H](O[C@@H]8OC[C@@H](O)[C@H](O)[C@H]8O)[C@H]7O[C@@H]7O[C@H](CO)[C@@H](O)[C@H](O[C@@H]8O[C@H](CO)[C@@H](O)[C@H](O)[C@H]8O)[C@H]7O)[C@H](O)[C@H]6O)[C@H](O)C[C@]5(C)C4CC[C@]3(C)[C@H]1[C@@H]2C (some centres undefined)	.	13µM*	13µM*	.	-22%
[O]=[Cr](=[O])([OH])[O][Cr](=[O])(=[O])[OH]	.	10µM*	-5%[1.84 µM]	6%	-18%
C[C@@H](Cc1ccc2c(c1)OC(C(=O)O)(C(=O)O)O2)NC[C@H](O)c1cccc(Cl)c1	0%	11%	-9%	-3%	.
C[C@H](N[C@@H](C)CCc1ccccc1)[C@H](O)c1ccc(O)cc1	-1%	11%	24%	2%	.
Oc1ccc2c3c1O[C@@H]1c4[nH]c5c(c4C[C@@]4(O)[C@@H](C2)N(CC2CC2)CC[C@]314)C[C@]1(O)[C@@H]2Cc3ccc(O)c4c3[C@@]1(CCN2CC1CC1)[C@H]5O4	0%	14%	-13%	5%	.
CC[C@@H]1CN2CCc3cc(OC)c(OC)cc3[C@H]2C[C@@H]1C[C@@H]1NCCc2cc(OC)c(OC)cc21	-2%	?	10%	?	.

Bioassay records deposited in PubChem BioAssay by National Center for Advancing Translational Sciences (NCATS).
